Measurements reported in PubChem BioAssay (NCATS).
Several values for one entry are separate records, joined by “and”; a condition that tells them apart may be missing. Equal values may be shown once. Results filed as inconclusive are left out. Unmarked numbers belong to inactive results. Activity calls are given as the source filed them. Calls follow the shape of the dose curve; as a rule, active = well fitted curve in the direction sought with a large enough effect; inconclusive = small, poorly fitted or top-dose-only effect, or another doubt; inactive = no such curve, though single readings can be large or run the other way.
% is scaled to controls: 0 for no effect and ±100 for the full control effect; potency is read from the fitted curve at half-maximal effect.

Assay: qHTS Assay for Identifying Gametocytocidal Compounds (AID 743244);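 as to max response: actives lower the fluorescent signal which means gametocytes are killed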
Settings: P. falciparum 3D7 stage III-V gametocytes, alamarBlue, 72 h; max response: stronger effect = lower value
Method in brief: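 3D7 gametocytes, stages III–V, 20,000/well; cpd 72 h, 37 °C/5% CO2; + alamarBlue 24 h; fluor. Ex 525/Em 598.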
With `CNC(=O)CN(CCN(CCN(CC(=O)[O-])CC(=O)NC)CC(=O)[O-])CC(=O)[O-].O.[Gd+3]` the max response was 14.6% and -8.14%.
Compound `CCOC(=O)c1cccc(N)c1` has a max response of -5.91%.
Compound `CCCCCCCCCCCCCCCCCC(=O)OCC(O)CO` (stereo unspecified) has a max response of -12.5%.
`C[C@H]1[C@H](NC(=O)/C(=N/OC(C)(C)C(=O)O)c2csc(N)n2)C(=O)N1S(=O)(=O)O` (stereo in doubt) showed a max response of -0.904%.
With `CC1=C(C(=O)O)N2C(=O)[C@@H](NC(=O)[C@H](N)c3ccc(O)cc3)[C@H]2SC1` the max response was 17.2%.
With `NC(=O)C(=O)N/N=C/c1ccc([N+](=O)[O-])o1` the Potency was 17.8 µM (active).
Work on `CC(=O)Nc1c(I)cc(I)c(C(=O)O)c1I` yielded a max response of 44.8%.
Compound `OCc1ccccc1O` has a max response of 23.6%.
With `CC[N+](CC)(CCNC(=O)C(=O)NCC[N+](CC)(CC)Cc1ccccc1Cl)Cc1ccccc1Cl` the max response was 15.6%.
For `C#C[C@]1(OC(C)=O)CC[C@H]2[C@@H]3CCC4=C[C@@H](OC(C)=O)CC[C@@H]4[C@H]3CC[C@@]21C`, the max response was -2.21% and -10.1%.
`CC(=O)OCC(=O)[C@@]12N=C(C)O[C@@H]1C[C@H]1[C@@H]3CCC4=CC(=O)C=C[C@]4(C)[C@H]3[C@@H](O)C[C@@]12C` showed a max response of -5.59%.
Work on `C#C[C@]1(O)CC[C@H]2[C@@H]3CCc4cc(OC5CCCC5)ccc4[C@H]3CC[C@@]21C` yielded a max response of 6.16%.
With `C[n+]1c2cc(N)ccc2cc2ccc(N)cc21` (tested in a mixture with another compound) the Potency was 7.94 µM (active).
With `O=C(OCC(O)CO)c1ccccc1Nc1ccnc2cc(Cl)ccc12` (stereo unspecified) the max response was 7.94%.
For `CN1CCC(=C2c3ccccc3Sc3ccccc32)CC1`, the Potency was 15.8 µM (active).
For `Cc1cc(N)c2cc(NC(=O)Nc3ccc4nc(C)cc(N)c4c3)ccc2n1`, the max response was -2.17%.
With `CCCN1CCCC[C@H]1C(=O)Nc1c(C)cccc1C` the max response was -10.7%.
For `CCC(C(=O)OCCN(CC)CC)c1ccccc1` (stereo unspecified), the max response was -1.81%.
In the case of `CCN1CCCC1=O`, the max response is reported as 5.59%.
Compound `Cc1c(C(C)C)c(=O)n(-c2ccccc2)n1C` has a max response of 39.2%.
`Cc1ccc(Nc2c(F)cccc2Cl)c(CC(=O)O)c1` showed a max response of 0.561%.
`OC(CCN1CCCCC1)(c1ccccc1)c1ccccc1` showed a max response of 13.3%.
For `O=C(N/N=C/c1ccccc1O)c1ccncc1`, the max response was -7.05%.
With `CN(C)CC/C=C1/c2ccccc2COc2ccc(CC(=O)O)cc21` the max response was 3.04%.
Work on `CCN(CCCCOC(=O)c1ccc(OC)c(OC)c1)C(C)Cc1ccc(OC)cc1` (stereo unspecified) yielded a max response of 14.8%.
For `CCCCCCCCCCCCCCCC[N+](C)(C)CC`, the Potency was 14.1 µM (active).
Work on `CC(=O)CC(c1ccc([N+](=O)[O-])cc1)c1c(O)c2ccccc2oc1=O` (stereo unspecified) yielded a max response of 29.4%.
Work on `CC1(C)O[C@@H]2C[C@H]3[C@@H]4C[C@H](F)C5=CC(=O)C=C[C@]5(C)[C@H]4[C@@H](O)C[C@]3(C)[C@]2(C(=O)CO)O1` yielded a max response of -4.1%.
Work on `Cc1ncc(CSSCc2cnc(C)c(O)c2CO)c(CO)c1O` yielded a max response of -2.24%.
For `NC(=O)CC[C@@H]1NC(=O)[C@H](Cc2ccccc2)NC(=O)[C@H](Cc2ccc(O)cc2)NC(=O)CCSSC[C@@H](C(=O)N2CCC[C@H]2C(=O)N[C@@H](CCCN=C(N)N)C(=O)NCC(N)=O)NC(=O)[C@H](CC(N)=O)NC1=O`, the max response was 1.03% and -0.48%.
Compound `C[C@H](O)C(=O)Nc1c(I)c(C(=O)NC(CO)CO)c(I)c(C(=O)NC(CO)CO)c1I` has a max response of 9.34%.
`CCN(CC)C(=O)/C(C#N)=C/c1cc(O)c(O)c([N+](=O)[O-])c1` gave a max response of -6.8%.
For `CN(C)CCOc1ccccc1Cc1ccccc1`, the max response was -21.1%.
For `Oc1c(I)cc(I)c2cccnc12`, the Potency was 8.91 µM (active).
In the case of `COCc1c(C(C)C)nc(C(C)C)c(/C=C/[C@@H](O)C[C@@H](O)CC(=O)O)c1-c1ccc(F)cc1`, the max response is reported as -6.56%.
Compound `Cc1c(C)n(CCN(C)C)c2ccc(C(=O)OCCN(C)C)cc12` has a max response of 8.04%.
